Measured values published in PubChem BioAssay.

Assay: growth of efflux-deficient E. coli DRC39 – strain DRC39, OD650, 48 h, E. coli filamentation inducers, primary screen (AID 1179);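 also: screen aims at cell division blockers that make cells filament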
Conditions: E. coli DRC39 delta-acrAB growth, higher = more signal, called active from +8 up or from −8 down

z-score, inactive:
CC(C)c1ccc(NN2C(C(O)c3ccc4c(c3)OCO4)C=CC3C(=O)N(c4ccccc4)C(=O)C32)cc1 (stereo unspecified) -0.563
CN1C(=O)[C@@]2(CCC(=O)OC(C)(C)C)N=C(c3ccc(OCCCO)cc3)O[C@H]2c2ccccc21 0.767
COC(=O)[C@@]1(Cc2ccc(F)cc2)[C@@H]2C(=CC(=O)[C@H]2CC(=O)C(=O)N(C)C)CN1C(=O)c1ccccc1 0.0104
O=C(CS)NCCCCCNC(=O)[C@H]1C[C@H]2C(=O)N3CCC[C@H]3C(=O)N2[C@H]1c1cccc(OCCO)c1 0.36
C=CCOC(=O)[C@H]1[C@@H]2C(=O)O[C@@H](c3ccccc3)[C@@H](c3ccccc3)N2[C@@H](c2ccc(OCCOC(=O)[C@H]3C[C@H]4C(=O)N[C@@H](Cc5ccccc5)C(=O)N4[C@H]3c3ccc(O)cc3)cc2)[C@]12C(=O)Nc1ccccc12 0.124
COc1ccc([Si](C)(C)[C@@H]2[C@@H](CCO)O[C@]3(C(=O)N(Cc4ccc(NC(C)=O)cc4)c4ccccc43)[C@H]2C)cc1 -0.937
CCCCCN1CC=CC23O[C@@H]4C=CCOC(=O)[C@@H]4[C@H]2C(=O)N(CCCCCCO)[C@@H]3C1=O (stereo partly specified) 0.225
COC(=O)C1(C)C=C2C(=C(c3ccccc3)C(=O)C2C)CN1 (stereo unspecified) -0.348
CC(C)N1CC=CC23O[C@@H]4C=CCCOC(=O)C4[C@H]2C(=O)N(CCCCCCO)[C@@H]3C1=O (stereo partly specified) 0.541
COc1ccc([Si](C)(C)[C@H]2[C@H](CCO)O[C@@]3(C(=O)N(Cc4cccc(NC(=O)[C@H](C)O)c4)c4ccccc43)[C@@H]2C)cc1 1.14
COc1ccc(CCNC(=O)[C@@H]2c3ccccc3C(=O)N(c3ccc(C)cn3)[C@H]2c2ccc(CO)cc2)cc1 -0.113
C=CCNC(=O)[C@H]1[C@@H]2C(=O)O[C@@H](c3ccccc3)[C@@H](c3ccccc3)N2[C@@H](c2ccc(O)cc2)[C@]12C(=O)N(C(=O)OCCOC)c1ccc(C#CC3=CCCCC3)cc12 -0.723
[N-]=[N+]=NCc1ccccc1[C@@H]1OC(c2ccc(OCCCO)cc2)=N[C@]1(Cc1ccccc1)C(=O)N1CCOCC1 0.917
CC(C)C[C@@H]1NC(=O)[C@H]2C[C@@H](C(=O)NCCCCCCN(C)C)[C@@H](c3cccc(OCCO)c3)N2C1=O 0.0484
C=C(/C(=C/C[C@@H](OC(=O)c1ccncc1)c1ccc(OCCO)cc1)c1cnc2ccccc2c1)C(C)C 0.432
CS(=O)(=O)CCOC(=O)C1=CC(CCCO)=CC(c2cccs2)N(Cc2cccc(OC(F)(F)F)c2)C=C1C(=O)OCCS(C)(=O)=O (stereo unspecified) -0.0926
COCCCNC(=O)[C@]1(CCC(=O)OC(C)(C)C)N=C(c2ccc(OCCCO)cc2)O[C@@H]1c1ccccc1N=[N+]=[N-] 0.0528
Cc1ccc(C2CC=C(C(=O)O)CN2S(=O)(=O)c2ccc(C)cc2)cc1 (stereo unspecified) -1.52
O=C1O[C@@H](c2ccccc2)[C@@H](c2ccccc2)N2[C@@H](c3ccc(OCCO)cc3)[C@]3(C(=O)Nc4ccccc43)[C@@H](C(=O)N3CCN(c4ncccn4)CC3)[C@H]12 1.07
COCCOC(=O)N1C(=O)[C@@]2(c3cc(C#CCNC(N)=O)ccc31)[C@H](c1ccccc1OCCO)N1[C@H](c3ccccc3)[C@H](c3ccccc3)OC(=O)[C@H]1[C@@H]2C(=O)N1CCN(c2ncccn2)CC1 1.18
COCCOC(=O)N1C(=O)[C@@]2(c3cc(C#Cc4ccc(OC)cc4)ccc31)[C@H](C(=O)N1CCN(c3ncccn3)CC1)[C@H]1C(=O)O[C@H](c3ccccc3)[C@H](c3ccccc3)N1[C@@H]2c1ccc(OCCO)cc1 -0.0435
CN(C)CCCNC(=O)[C@@H]1c2ccccc2C(=O)N(Cc2cc(F)cc(C(F)(F)F)c2)[C@H]1c1ccc(CO)cc1 -0.578
CCCNC(=O)[C@@H]1c2ccccc2C(=O)N(c2ccc(C)cn2)[C@H]1c1ccc(CO)cc1 0.0239
CN1C(=O)C2C=CC(C(O)c3ccc(I)cc3)N(NC(=O)OC(C)(C)C)C2C1=O (stereo unspecified) -0.18
COC(=O)c1c(CC[C@@H](CO)NC(=O)N[C@H](Cc2ccccc2)Cn2cc(-c3ccccc3N)nn2)oc(C(C)=O)c1C(=O)OC 0.561
CCCC=C(CCC)[C@@H](NC(=O)c1ccc(-c2ccccc2)cc1)c1ccc(C(=O)OC)cc1 -0.21
COCC(=C=CC[C@@H](O)c1ccccc1OCCO)CCO 1.16
CC1CC/C=C\[C@H]2OC34C=CCN(C(C)C)C(=O)[C@H]3N(CCCO)C(=O)[C@@H]4C2C(=O)O1 (stereo partly specified) 0.634
Cn1cccc1C(O)C1C=CC2C(=O)NC(=O)C2N1Nc1ccccn1 (stereo unspecified) -0.204
CCCC[C@H]1OB(O)C[C@H]2C1=C(C)C[C@H]1C(=O)N(C)C(=O)[C@H]12 0.499
Cc1ccc(S[C@]2(C(=O)NCC(F)(F)F)CC(=O)N(Cc3ccccc3Cl)[C@@H]2c2ccc(CO)cc2I)cc1 0.465
CC(C)NC(=O)[C@@H]1c2ccccc2C(=O)N(CC23CC4CC(CC(C4)C2)C3)[C@H]1c1ccc(CO)cc1 1.59
CCc1cccc(NC(=O)O[C@H]2[C@H](OC(=O)Nc3ccc4c(c3)OCO4)[C@@H](OC(=O)Nc3ccc4c(c3)OCO4)[C@@H](OC)O[C@@H]2CO)c1 0.494
CC(C)OC(=O)C=C1C[C@@H](c2ccc(C#N)cc2)O[C@@H](c2ccc(C#N)cc2)O1 -0.182
COC(=O)C1=CCC(c2cccc(Cl)c2)O1 (stereo unspecified) -0.0113
CCCC[C@@H](O)C1=C(C)C[C@H]2C(=O)N(Cc3ccccc3)C(=O)[C@H]2[C@H]1CO 0.183
